Measurements from PubChem BioAssay (NCATS).
Results filed as inconclusive are left out. Where a call stands in place of a potency, no number is given. Activity calls are given as the source filed them. Calls come from the whole dose curve; as a rule, active = well fitted inhibition curve with a large enough effect; inconclusive = small, poorly fitted or top-dose-only effect; inactive = no such curve, though single readings can be large or run the other way.
Potency is the fitted concentration of half-maximal effect.

What follows are molecules tested against Furin (Homo sapiens) (UniProt P09958) (assay: Furin counterscreen qHTS for Zika virus inhibitors (AID 1347149; note: nearly all actives have a fitted effect of over 70% in size)). Settings: furin enzymatic counterscreen, fluorogenic substrate; series mostly up to 114 µM.
Chain of Furin (Homo sapiens) (P09958 whole entry, looked up): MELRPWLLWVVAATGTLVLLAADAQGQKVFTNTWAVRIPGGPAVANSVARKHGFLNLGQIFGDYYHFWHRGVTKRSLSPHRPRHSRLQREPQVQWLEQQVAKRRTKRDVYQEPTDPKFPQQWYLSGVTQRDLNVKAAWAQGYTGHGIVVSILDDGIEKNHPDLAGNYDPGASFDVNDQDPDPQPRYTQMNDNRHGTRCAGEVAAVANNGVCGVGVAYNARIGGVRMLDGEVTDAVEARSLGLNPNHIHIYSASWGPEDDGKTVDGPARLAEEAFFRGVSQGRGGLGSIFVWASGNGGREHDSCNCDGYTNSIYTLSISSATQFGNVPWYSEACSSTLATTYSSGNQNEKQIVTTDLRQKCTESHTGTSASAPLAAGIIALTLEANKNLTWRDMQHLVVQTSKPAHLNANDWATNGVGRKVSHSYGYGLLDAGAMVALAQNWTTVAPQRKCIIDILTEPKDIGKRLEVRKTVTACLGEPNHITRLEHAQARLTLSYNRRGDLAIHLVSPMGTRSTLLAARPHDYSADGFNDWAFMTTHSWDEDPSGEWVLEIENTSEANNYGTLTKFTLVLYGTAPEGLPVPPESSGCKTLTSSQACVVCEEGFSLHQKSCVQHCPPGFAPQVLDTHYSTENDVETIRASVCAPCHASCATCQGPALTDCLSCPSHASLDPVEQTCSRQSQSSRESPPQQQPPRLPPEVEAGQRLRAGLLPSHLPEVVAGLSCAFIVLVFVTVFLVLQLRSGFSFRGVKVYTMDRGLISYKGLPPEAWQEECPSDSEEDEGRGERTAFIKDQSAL
From the text: Avindra Nath, Ph.D., National Institute of Neurological Disorders and Stroke (NINDS), Bethesda, MD
Radhakrishnan Padmanabhan, Ph.D., Georgetown University (GU), Washington D.C.
Zika Virus causes congenital defects, including microcephaly and is associated with Guillain-Barre syndrome, eningoencephalitis and myelitis in infected adult. […] Using a target-based approach, we hope to establish a screening paradigm to uncover novel, cell-active NS2B-NS3 protease (Zika Virus) specific inhibitors from NCATS' collection of small molecules using qHTS.
Four assay panel was created to identify potential Zika Virus inhibitors. Namely, (1) GU unlinked NS2B-NS3 AMC tagged protease qHTS, (2) GU unlinked NS2B-NS3 Rhodamine tagged protease qHTS, (3) NINDS linked NS2B-NS3 AMC tagged protease qHTS, (4) NINDS linked NS2B-NS3 Rhodamine tagged protease qHTS. Active compounds were re-acquired and re-screened to confirm inhibition. Inhibitors were further screened against various confirmatory and counterscreens in dose response format.
Early Translation Branch (ETB)
National Center for Advancing Translational Sciences (NCATS), Rockville, MD
National Institute of Health (NIH), Bethesda, Maryland
1536-well Furin BOC-RVRR-AMC Protocol:
Human recombinant Furin Serine Protease was purchased from Peprotech (catalog #450-47; full length; Rocky Hill, NJ). Briefly, 3 microL of enzyme (final concentrations of 5 nM), in assay buffer (100 mM HEPES pH 7.0, 1 mM CaCl2 with 0.01% Triton X-100) were dispensed into a 1,536-well solid-bottom black plate (Greiner Bio One, Monroe, NC). Twenty-three nL of compounds (final concentration range 7.28 nM to 114 microM) or control Furin Inhibitor I (Dec-RVKR-CMK; final concentration range 0.248 nM to 8.12 microM) were transferred via Wako Pin-tool (Wako Automation, Richmond, VA). Samples were incubated (RT, protected from light) for 15 minutes followed by a 1 microL substrate addition of BOC-RVRR-AMC (final concentration of 2 microM; Km = ~15 muM90). Plates were then read immediately on a ViewLux High-throughput CCD imager (PerkinElmer, Waltham, MA) equipped with standard UV fluorescence optics (340(30) nm excitation, 450(20) nm emission), then incubated (37C, protected from light) for 15 or 30 minutes (~9% conversion). The change in fluorescence intensity over the 15-minute reaction period was normalized against no-inhibitor and no-enzyme controls and the resulting percent inhibition data were fitted to a 4-parameter Hill equation. Furin Inhibitor I was used as intraplate control.
O=C(COC(=O)c1cccc(NC(=O)c2ccc(Br)cc2)c1)c1ccc(Br)cc1 was tested, and the Potency was “inactive”.
In the case of O=c1cc(-c2cc(O)c(O)c(O)c2)oc2cc(O)cc(O)c12, the Potency is reported as “inactive”.
CCc1ccc(S(=O)(=O)Nc2cc3c(C(=O)OCc4ccccc4)c(C)oc3c3ccccc23)cc1 was tested, and the Potency was “inactive”.
CCCCCCCCCC(=O)N[C@H](CCCN=C(N)N)C(=O)N[C@@H](C(=O)N[C@H](CCCCN)C(=O)N[C@@H](CCCN=C(N)N)C(=O)CCl)C(C)C was tested, and the Potency was 0.0891 µM (active).
O=C(O)c1c(Sc2ccccc2)c2cc(Cl)ccc2n1Cc1ccc(Cl)cc1 was tested, and the Potency was 21.5 µM (active).
O=C(OCC#CCSc1nnc(-c2cccc3ccccc23)o1)c1ccc(C(F)(F)F)cc1 was tested, and the Potency was 41.8 µM (active).
For O=S(=O)(Nc1ccc(Cl)cc1)c1ccc(NS(=O)(=O)c2ccc3c(c2)OCCO3)cc1, the Potency was “inactive”.
O=C(O)Cc1cc(I)c(Oc2cc(I)c(O)c(I)c2)c(I)c1 was tested, and the Potency was “inactive”.
O=C(/C=C/c1ccc(C(F)(F)F)cc1)OC(C(=O)NC1CC1)c1ccccc1 (stereo not given) was tested, and the Potency was “inactive”.
O=C(O)c1ccc(-c2cc(C(F)(F)F)ccc2Cl)cc1 was tested, and the Potency was “inactive”.
In the case of O=C(O)c1ccc2c(ccc3nn(-c4ccc(/C=C/c5ccc(-n6nc7ccc8cc(C(=O)O)ccc8c7n6)cc5[S+](=O)([O-])[O-])c([S+](=O)([O-])[O-])c4)nc32)c1, the Potency is reported as “inactive”.
For O=C(Nc1ccc(C(=O)OCc2cc(=O)n3c4c(sc3n2)CCCC4)cc1)c1ccccc1, the Potency was 41.8 µM (active).
With C[S+](CC[C@H](N)C(=O)O)C[C@H]1O[C@@H](n2cnc3c(N)ncnc32)[C@H](O)[C@H]1O (stereo not given in full) the Potency was “inactive”.
In the case of Cc1ccc(-c2nnc(Nc3ccc(O)cc3)c3ccccc23)cc1S(=O)(=O)NC(C)(C)CO, the Potency is reported as “inactive”.
With CC(=O)Oc1cc2c(c(C)c1OC(C)=O)CC=C1[C@@]2(C)CC[C@@]2(C)[C@H]3C[C@](C)(C(=O)O)CC[C@]3(C)CC[C@]12C the Potency was “inactive”.
In the case of CCOc1ccc(C(=O)Nc2cccc(C(=O)OCc3cc(=O)n4nc(C5CC5)sc4n3)c2)cc1, the Potency is reported as 52.7 µM (active).
O=C(CSc1nnc(-c2cccc([S+](=O)([O-])NC3CCCC3)c2)n1-c1ccc(F)cc1)Nc1ccc(C(=O)O)cc1 was tested, and the Potency was “inactive”.
CC(C)c1nn2c(=O)cc(COC(=O)c3cccc(NC(=O)c4ccccc4F)c3)nc2s1 was tested, and the Potency was “inactive”.
For CC(C)(O)c1ccccc1CC[C@H](SCC1(CC(=O)O)CC1)c1cccc(/C=C/c2ccc3ccc(Cl)cc3n2)c1, the Potency was 52.7 µM (active).
In the case of O=C(COc1ccccc1F)Nc1ccc(C(=O)OCc2cc(=O)n3nc(C4CC4)sc3n2)cc1, the Potency is reported as “inactive”.
For O=C(CNC(=O)c1ccccc1)OC(C(=O)Nc1cc(C(F)(F)F)ccc1Cl)c1ccccc1 (stereo not given), the Potency was “inactive”.
In the case of O=C(Nc1c(C(=O)O)oc2ccccc12)c1ccc(C(F)(F)F)cc1, the Potency is reported as “inactive”.
CCCCCCc1cc2cc(-c3nnc(-c4cccc(Cl)c4)o3)c(=O)oc2cc1O was tested, and the Potency was “inactive”.
With CN(Cc1ccc(C(=O)O)cc1)c1ccc(OCc2c(-c3c(Cl)cccc3Cl)noc2C2CC2)nc1C(F)(F)F the Potency was 9.61 µM (active).
O=C(OCC#CCSc1nnc(-c2cccc3ccccc23)o1)c1ccc(F)c(F)c1 was tested, and the Potency was 59.1 µM (active).
For CC[C@@H]1O[C@]2(C=C[C@@H]1C)C[C@H]1C[C@H](CC=C(C)[C@@H](O[C@@H]3C[C@H](OC)[C@H](O[C@@H]4C[C@H](OC)[C@H](O)[C@H](C)O4)[C@H](C)O3)[C@@H](C)C=CC=C3CO[C@@H]4[C@@H](O)C(C)=C[C@@H](C(=O)O1)[C@]34O)O2, the Potency was “inactive”.
With CC[C@@H](C(=O)[C@H](C)[C@@H](O)[C@H](C)CCc1ccc(C)c(O)c1C(=O)O)C1O[C@@](CC)(C2CC[C@](O)(CC)[C@H](C)O2)C[C@@H]1C (stereo not given in full) the Potency was “inactive”.
With O=C(COc1ccccc1C(=O)OCC(=O)Nc1cccc2ccccc12)Nc1ccc(Br)cc1 the Potency was “inactive”.
With O=C(CSc1ncccc1C(=O)Oc1ccccc1Cl)Nc1ccc(C(F)(F)F)cc1Cl the Potency was “inactive”.
In the case of N#Cc1ccccc1S(=O)(=O)N[C@H]1CO[C@H]2[C@@H]1OC[C@H]2OC(=O)Nc1ccc(Oc2ccccc2)cc1, the Potency is reported as “inactive”.
COC(=O)c1c(NC(=O)c2cc3nc(-c4ccc(Br)cc4)cc(C(F)(F)F)n3n2)sc2c1CCCC2 was tested, and the Potency was “inactive”.
For CCOC(=O)c1ccc(NC(=O)CSc2nc(-c3ccc(OC)cc3)cc(C(F)(F)F)c2C#N)cc1, the Potency was “inactive”.
For N#Cc1ccc(OCC2CN(Cc3cccc(C(F)(F)F)c3)C(=O)c3c(ccnc3-c3ccc(OCC(=O)O)cc3)O2)cc1 (stereo not given), the Potency was “inactive”.
CC(C)(C)c1ccc(S(=O)(=O)Nc2ccc(O)c(Sc3nc4ccccc4s3)c2)cc1 was tested, and the Potency was “inactive”.
In the case of O=C(O[C@@H]1Cc2c(O)cc(O)cc2OC1c1ccc(O)c(O)c1)c1cc(O)c(O)c(O)c1 (stereo not given in full), the Potency is reported as “inactive”.
In the case of Cc1csc2nc(COC(=O)c3ccc(NC(=O)c4ccccc4Br)cc3)cc(=O)n12, the Potency is reported as 59.1 µM (active).
For CCN(CC)c1ccc(/C=N/NC(=O)c2ccc(O)cc2)cc1, the Potency was 24.1 µM (active).
O=C(Nc1ccccc1C(=O)OCc1cc(=O)n2nc(C3CC3)sc2n1)c1cccc(F)c1 was tested, and the Potency was “inactive”.
In the case of CC(C)c1nn2c(=O)cc(COC(=O)c3ccc(NC(=O)COc4ccccc4)cc3)nc2s1, the Potency is reported as “inactive”.
For Cc1oc2c(cc(NS(=O)(=O)c3ccc(F)cc3)c3ccccc32)c1C(=O)OCc1ccccc1, the Potency was “inactive”.
